{"source": "PubChem BioAssay"}
{"molecular_target": "Torsin-1A (Homo sapiens) (UniProt O14656)", "sequence (O14656 whole entry, looked up)": "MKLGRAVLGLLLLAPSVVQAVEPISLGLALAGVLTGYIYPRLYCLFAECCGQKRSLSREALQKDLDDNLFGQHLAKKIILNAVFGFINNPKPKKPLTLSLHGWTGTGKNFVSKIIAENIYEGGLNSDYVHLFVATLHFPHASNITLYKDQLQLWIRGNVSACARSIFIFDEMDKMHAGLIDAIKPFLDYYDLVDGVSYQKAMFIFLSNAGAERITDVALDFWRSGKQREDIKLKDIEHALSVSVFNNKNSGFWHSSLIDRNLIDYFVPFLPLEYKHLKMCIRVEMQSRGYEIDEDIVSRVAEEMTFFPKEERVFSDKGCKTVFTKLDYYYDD", "test": "small-molecule binders of mutant TOR1A in lysate, primary screen, cell lysate, small-molecule microarray, COS7 lysate, 635/667 nm fluorescence (AID 1150);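 further: score pools 667 nm emission and signal to noise measuring lysate protein binding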", "conditions": "COS7 hTOR1A mutant lysate, 635 nm fluorescence, higher = more signal"}
{"smiles": "C[N+](C)(C)CCCCNC(=O)[C@H]1C[C@H]2C(=O)N[C@@H](Cc3ccccc3)C(=O)N2[C@H]1c1ccc(O)cc1", "composite z-score": 0.513}
{"smiles": "[N-]=[N+]=NCc1ccccc1C[C@]1(C(=O)N2CCOCC2)N=C(c2ccc(OCCCO)cc2)O[C@H]1c1ccccc1N=[N+]=[N-]", "composite z-score": 1.44}
{"smiles": "CC(=O)NCCCC[C@@H]1NC(=O)[C@@H]2C[C@H](C(=O)NCCCCN(C)C)[C@H](c3cccc(OCCO)c3)N2C1=O", "composite z-score": 0.0889}
{"smiles": "COc1ccc(C(O)C2C=CC3C(=O)N(c4ccccc4)C(=O)C3N2Nc2ccc(C(C)C)cc2)cc1OCc1ccccc1", "note": "(stereo not given)", "composite z-score": 0.554}
{"smiles": "[N-]=[N+]=Nc1ccccc1[C@H]1OC(c2ccc(OCCCO)cc2)=N[C@@]1(Cc1ccccc1)C(=O)O", "composite z-score": 0.306}
{"smiles": "O=C(NCc1ccccc1)[C@@]1(Cc2ccccc2)N=C(c2ccc(OCCCO)cc2)O[C@H]1c1ccccc1", "composite z-score": 0.918}
{"smiles": "CCOC1=C2C(CN(S(=O)(=O)c3ccc(C)cc3)C2c2ccc(C)cc2)C2C(=O)N(c3ccccc3)C(=O)C2C1", "note": "(stereo not given)", "composite z-score": 0.115}
{"smiles": "CCOC(=O)C[C@H]1[C@H](OC(=O)c2ccc(C(=O)c3ccccc3)cc2)[C@@H](NC(=O)c2ccc(-c3ccccc3)cc2)c2cc(OCCCO)ccc2N1C(=O)c1ccccc1", "composite z-score": 0.311}
{"smiles": "COCCOC(=O)N1C(=O)[C@@]2(c3cc(C#Cc4ccc(OC)cc4)ccc31)[C@H](c1ccc(O)cc1)N1[C@H](c3ccccc3)[C@H](c3ccccc3)OC(=O)[C@H]1[C@@H]2C(=O)NC[C@H](O)c1ccccc1", "composite z-score": 1.07}
{"smiles": "COc1ccc(C(=O)O[C@H]2CC[C@]3(C)C4=C(CCC3C2(C)C)[C@]2(C)CC[C@H]([C@H](C)CCCC(C)C)[C@@]2(C)CC4)cc1", "note": "(stereo not given in full)", "composite z-score": 0.609}
